Results published in PubChem BioAssay.

Test: PSAC antagonists in infected red cells, primary screen, cell-based, P. falciparum Indochina, OD700, 18 h (AID 1157)
Conditions: P. falciparum Indochina infected erythrocytes, osmotic lysis OD700, 18 h; higher = more signal, called active from +8 up or from −8 down

z-score, inactive:
COc1cc(Cc2cc3c(c(-c4ccccc4)n2)[Si](C(C)C)(C(C)C)OC3)cc(OC)c1OC 0.332
COCCOC(=O)N1C(=O)[C@@]2(c3cc(C#CCC(C(=O)OC)C(=O)OC)ccc31)[C@H](C(N)=O)[C@H]1C(=O)O[C@H](c3ccccc3)[C@H](c3ccccc3)N1[C@@H]2c1ccccc1OCCO 1.05
C[C@@]1([C@@H](NS(=O)(=O)c2cccc3cccnc23)c2ccc(-c3ccccc3)cc2)C[C@H]1C1CCCCC1 0.691
C=C(C(=O)CC[C@@H](OC(=O)c1ccccc1-c1ccccc1C(=O)O)c1ccc(CO)o1)C(C)C 0.0861
CCOC(=O)C1=CCC(c2cccn2C(=O)OC(C)(C)C)N(S(=O)(=O)c2ccc(C)cc2)C1 (stereo unspecified) 0.486
O=C1N(Cc2ccccc2)c2ccccc2C[C@@]12N=C(c1ccc(OCCCO)cc1)O[C@H]2c1ccccc1 1.03
Cc1ccc(S[C@]2(C(=O)NC3CC3)CC(=O)N(C3Cc4ccccc4C3)[C@@H]2c2ccc(CO)cc2I)cc1 0.254
CCc1cccc(NC(=O)O[C@H]2[C@H](OC(=O)Nc3ccccc3-c3ccccc3)[C@H](OC(=O)Nc3ccccc3-c3ccccc3)[C@@H](OC)O[C@@H]2CO)c1 1.77
CC(C)C[C@H]1NC(=O)CNC(=O)[C@@]23C(=O)N[C@@H](Cc4ccccc4)C2[C@H](C)[C@@]2(C)O[C@H]2C3/C=C/C/C=C\CNC1=O (stereo partly specified) -0.0621
C=C(/C=C\CNS(=O)(=O)c1ccc(C)cc1)[C@H](O)[C@H]1CCCN1S(=O)(=O)c1ccccc1[N+](=O)[O-] 0.77
C[C@]1(C(=O)O)c2ccccc2C(=O)N(Cc2cc(C(F)(F)F)cc(C(F)(F)F)c2)[C@H]1c1ccc(CO)cc1 0.157
COC(=O)C(CC#Cc1ccc2c(c1)[C@]1(C(=O)N2)[C@H](c2ccc(OCCO)cc2)N2[C@H](c3ccccc3)[C@H](c3ccccc3)OC(=O)[C@H]2[C@@H]1C(N)=O)C(=O)OC 0.615
CN1C(=O)C2C=CC(C(O)c3ccc(I)cc3)N(N(c3ccccc3)c3ccccc3)C2C1=O (stereo unspecified) 1.54
COc1ccc([Si](C)(C)[C@@H]2[C@@H](CC(=O)N(CCO)Cc3ccccc3)O[C@]3(C(=O)N(Cc4cccc(I)c4)c4ccccc43)[C@H]2C)cc1 1.14
COc1ccc([Si](C)(C)[C@H]2[C@H](CC(=O)N3CCC[C@H]3CO)O[C@@]3(C(=O)N(Cc4cccc(N5CCCCC5=O)c4)c4ccccc43)[C@@H]2C)cc1 0.525
O=C1C2C=CC(C(O)C3CCCCC3)N(Nc3ccccc3F)C2C(=O)N1c1ccccc1 (stereo unspecified) -0.743
C=C(COC)/C(=C/C[C@@H](OC(C)=O)c1cccc(OCCO)c1)c1cnc2ccccc2c1 1.58
COC(=O)C1=CC(c2ccc(CO)cc2)=CC(C2CC2)N(Cc2cc3c(cc2Br)OCO3)C=C1C(=O)OC (stereo unspecified) 0.572
O=C/C=C/c1ccc(-c2ccccc2)cc1 -2.17
COc1ccc(C(O)C2C=CC3C(=O)N(C)C(=O)C3N2Nc2ccccc2)cc1 (stereo unspecified) 0.973
COCCOC(=O)N1C(=O)[C@@]2(c3cc(C#CCNC(N)=O)ccc31)[C@H](c1ccccc1OCCO)N1[C@H](c3ccccc3)[C@H](c3ccccc3)OC(=O)[C@H]1[C@@H]2C(=O)N1CCCCCCC1 0.238
CC1C2C(CCCO)=CC(C3C(=O)N(C(N)=O)C(=O)C23)N1Cc1cccc(OC(F)(F)F)c1 (stereo unspecified) 0.0624
CCCC=C(CCC)[C@@H](NC(=O)c1ccc(C(=O)OC)cc1)c1ccc(C(=O)OC)cc1 0.618
COc1ccc(C#Cc2ccc3c(c2)[C@]2(C(=O)N3)[C@H](c3ccccc3OCCO)N3[C@H](c4ccccc4)[C@H](c4ccccc4)OC(=O)[C@H]3[C@@H]2C(=O)NC[C@H](O)c2ccccc2)cc1 1.2
C=C(C(=O)CC[C@@H](OC(=O)c1ccccc1-c1ccccc1C(=O)O)c1cccc(OCCO)c1)C(C)C 0.233
C[C@]1(C(=O)NC2CC2)c2ccccc2C(=O)N(Cc2cc(F)cc(C(F)(F)F)c2)[C@H]1c1ccc(CO)cc1 0.597
C=C(COC)C(=O)CC[C@H](OC(C)=O)c1ccccc1OCCO -1.49
CCOC(=O)C[C@H]1[C@H](OC(=O)Cc2ccc3c(c2)OCO3)[C@@H](NC(=O)CC(C)C)c2cc(OCCCO)ccc2N1C(=O)c1ccc2ccccc2n1 -2.54
O=C1C[C@@](C(=O)NCC(F)(F)F)(c2ccc([N+](=O)[O-])cc2)[C@@H](c2ccc(CO)cc2I)N1CC12CC3CC(CC(C3)C1)C2 0.69
COc1cc(CO)cc(I)c1O[C@H]1C=C(C(=O)NCCO)C[C@@H](N(CCN2CCOCC2)C(=O)C2CCCO2)[C@@H]1O (stereo partly specified) 0.108
O=C1C2C=CC(C(O)C(c3ccccc3)c3ccccc3)N(Nc3ccccc3F)C2C(=O)N1c1ccccc1 (stereo unspecified) 0.852
COC(=O)C[C@H]1O[C@]2(C(=O)N(C)c3ccccc32)[C@@H](C)[C@@H]1[Si](C)(C)c1ccccc1 0.0591
CC(C)(C)OC(=O)CC[C@]1(C(=O)N2CCOCC2)COC(c2ccc(OCCCO)cc2)=N1 1.18
C=C(CC1([C@@H](NP(=O)(c2ccccc2)c2ccccc2)[C@H]2C[C@@H]2CCCC)CC1)c1cccc(OC)c1 0.935
COc1ccc(C(=O)Nc2cccc(CN3C(=O)[C@]4(O[C@H](CC(=O)N(CCO)Cc5ccccc5)[C@@H]([Si](C)(C)c5ccc(OC)cc5)[C@@H]4C)c4ccccc43)c2)cc1 0.795
CC[C@@H](O[Si](C#C[Si](C(C)C)(C(C)C)C(C)C)(C(C)C)C(C)C)c1cn([C@H](CO)Cc2ccccc2)nn1 0.0878
